This passage reports outcome and Potency results from PubChem BioAssay (Tox21).

Inconclusive results are not listed. Where a call stands in place of a potency, no number is given. The source made the active and inactive calls. Unless noted, the call rests on the fitted dose curve.

The nature of one assay: qHTS assay to identify small molecule agonists of the NFkB signaling pathway - cell viability counter screen (AID 1159515). Further: nearly all actives have a fitted effect of over 55% in size. The following applies: NFkB-bla ME-180 viability, CellTiter-Glo luminescence, 5 h; series mostly up to 61 µM. The method in brief: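 Plate 2,000 NFkB-bla ME-180 cells/well; incubate overnight. Add compounds, 5 hr at 37 C. Add FRET substrate, 1.5 hr RT. Add CellTiter-Glo, 30 min RT; read luminescence.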
Background: Quantitative high-throughput screening tests each substance at several concentrations.
On to `OCCCCC(O)CO` (centres undefined), for which the outcome was inactive.

For `CCCCCCCCC(=O)Cl`, the call was inactive.

As for `ClCCCl`, the call was inactive.

Consider `C=COCCOCCOCCOC=C`, for which the result was inactive.

In the case of `c1ccc2nccnc2c1`, the compound was classed as inactive.

For the compound `O=C(NCCc1c[nH]c2ccccc12)c1cccnc1`, the result was inactive.

For `CCCCNC1CC(C)(C)NC(C)(C)C1`, the call was inactive.

In the case of `C#CC(C)N(C)C(=O)Nc1ccc(Cl)cc1` (centres undefined), the compound was called inactive.

For `CN1C(C)(C)CCCC1(C)C`, the result was inactive.

As for `O=S(=O)(O)c1cc(O)c2ccc(Nc3ccccc3)cc2c1`, the call was inactive.

Consider `CC(C)(C)c1nnc(NS(=O)(=O)c2ccc(N)cc2)s1`, for which the compound was called inactive.

In the case of `C[C@@H]1O[C@@H](O[C@@H]2[C@@H](O)[C@H](OCCc3ccc(O)c(O)c3)O[C@H](CO[C@@H]3O[C@H](CO)[C@@H](O)[C@H](O)[C@H]3O)[C@H]2OC(=O)/C=C/c2ccc(O)c(O)c2)[C@H](O)[C@H](O)[C@H]1O`, the outcome was inactive.

In the case of `CC(C)CC(=O)O`, the call was inactive.

Turning to `Cc1cccc(OCC(O)CNC(C)(C)C)c1C` (centres undefined), the compound was classed as inactive.

Regarding `CCCC(=O)C(C)=O`, the call was inactive.

In the case of `O=S(=O)(O)c1ccc2cc(O)c(S(=O)(=O)O)cc2c1`, the compound was classed as inactive.

With `CCCOC(OCCC)OCCC`, the compound was classed as inactive.

Consider `COc1cc(N)ccc1C`, for which the outcome was inactive.

As to `COc1cc(NS(=O)(=O)c2ccc(N)cc2)nc(OC)n1`, the call was inactive.

With `CC(C)(C)c1cc(CCC(=O)NN)cc(C(C)(C)C)c1O`, the result was inactive.

For the compound `CCCN1C[C@H](CSC)C[C@@H]2c3cccc4[nH]cc(c34)C[C@H]21`, the result was inactive.

As to `CC(C)C(=O)OCCc1ccccc1`, the result was inactive.

Consider `COCCOC(=O)C1=C(C)NC(C)=C(C(=O)OC(C)C)C1c1cccc([N+](=O)[O-])c1` (centres undefined), for which the compound was called inactive.

Consider `COc1cc2c(cc1OC)[C@@H]1CC(=O)[C@@H](CC(C)C)CN1CC2`, for which the result was inactive.

Regarding `C=CCCCCCCCCCCCC`, the call was inactive.

Regarding `CC1=CCC(C(C)C)=CC1`, the result was inactive.

On to `Cc1ccc(S(=O)(=O)O)c(C)c1`, for which the compound was called inactive.

`CC[C@H](C)C(=O)O[C@H]1C[C@H](O)C=C2C=C[C@H](C)[C@H](CC[C@@H](O)C[C@@H](O)CC(=O)O)[C@H]21`: the outcome was inactive.

A further assay is described as follows: qHTS assay to identify small molecule agonists of the endoplasmic reticulum stress response signaling pathway (AID 1159516; active means well fitted activation curve with a large enough effect in the signal ratio in the repeat runs, not every such curve was filed as active; the % refers to the signal ratio). The following applies: ESRE-bla HeLa, ER stress beta-lactamase reporter, 5 h; series mostly up to 61 µM. The procedure, abridged:
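Beta-lactamase expression from the ER stress response element in HeLa reporter cells is quantified with the LiveBLAzer B/G FRET substrate, read at 405 nm excitation after 2 hr at room temperature, following 5 hr compound treatment at 37 C.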
On to `OCCCCC(O)CO` (centres undefined), for which the call was inactive.

Consider `CCCCCCCCC(=O)Cl`, for which the result was inactive.

For `ClCCCl`, the call was inactive.

Take `CC(C)CCCCOC(=O)c1ccccc1C(=O)OCCCCC(C)C`: the call was inactive.

As for `C=COCCOCCOCCOC=C`, the outcome was inactive.

For `c1ccc2nccnc2c1`, the call was inactive.

Turning to `O=C(NCCc1c[nH]c2ccccc12)c1cccnc1`, the call was inactive.

With `CCCCCCCCC1CCC(=O)O1` (centres undefined), the result was inactive.

`CC1COc2ccccc2N1` (centres undefined): the compound was classed as inactive.

As for `CCCCNC1CC(C)(C)NC(C)(C)C1`, the result was inactive.

`C#CC(C)N(C)C(=O)Nc1ccc(Cl)cc1` (centres undefined): the outcome was inactive.

Take `CN1C(C)(C)CCCC1(C)C`: the compound was called inactive.

Take `O=S(=O)(O)c1cc(O)c2ccc(Nc3ccccc3)cc2c1`: the outcome was inactive.

As for `CC(C)c1ccc2cc(C(C)C)ccc2c1`, the outcome was inactive.

Take `O=C(c1ccc(O)cc1)c1ccc(O)c(O)c1O`: the result was inactive.

Consider `CC(C)(C)c1nnc(NS(=O)(=O)c2ccc(N)cc2)s1`, for which the compound was called inactive.

As for `C[C@@H]1O[C@@H](O[C@@H]2[C@@H](O)[C@H](OCCc3ccc(O)c(O)c3)O[C@H](CO[C@@H]3O[C@H](CO)[C@@H](O)[C@H](O)[C@H]3O)[C@H]2OC(=O)/C=C/c2ccc(O)c(O)c2)[C@H](O)[C@H](O)[C@H]1O`, the compound was classed as inactive.

Turning to `CC(C)CC(=O)O`, the result was inactive.

On to `Cc1cccc(OCC(O)CNC(C)(C)C)c1C` (centres undefined), for which the outcome was inactive.

As for `CCCC(=O)C(C)=O`, the compound was called inactive.

With `O=S(=O)(O)c1ccc2cc(O)c(S(=O)(=O)O)cc2c1`, the outcome was inactive.

Consider `CCCOC(OCCC)OCCC`, for which the compound was classed as inactive.

On to `COc1cc(N)ccc1C`, for which the outcome was inactive.

Take `COc1cc(NS(=O)(=O)c2ccc(N)cc2)nc(OC)n1`: the compound was called inactive.

`CC(C)(C)c1cc(CCC(=O)NN)cc(C(C)(C)C)c1O`: the call was inactive.

Consider `CC(N)C(=O)OC(C)(C)Cc1ccc(Cl)cc1` (centres undefined), for which the outcome was inactive.

Regarding `CCCN1C[C@H](CSC)C[C@@H]2c3cccc4[nH]cc(c34)C[C@H]21`, the compound was classed as inactive.

As to `CC(C(=O)O)c1ccc2c(c1)CC(=O)c1ccccc1S2` (centres undefined), the compound was called inactive.

`CC(C)C(=O)OCCc1ccccc1`: the result was inactive.

With `COCCOC(=O)C1=C(C)NC(C)=C(C(=O)OC(C)C)C1c1cccc([N+](=O)[O-])c1` (centres undefined), the call was inactive.

In the case of `COc1cc2c(cc1OC)[C@@H]1CC(=O)[C@@H](CC(C)C)CN1CC2`, the outcome was inactive.

On to `C=CCCCCCCCCCCCC`, for which the compound was classed as inactive.

For `Cc1cc2cc3c(C)cc(=O)oc3c(C)c2o1`, the outcome was inactive.

As for `CC1=CCC(C(C)C)=CC1`, the compound was called inactive.

For `Cc1ccc(S(=O)(=O)O)c(C)c1`, the result was inactive.

Turning to `Nc1ccc([N+](=O)[O-])c(N)c1`, the call was inactive.

Consider `Cc1ccccc1N=O`, for which the call was inactive.

Turning to `CC[C@H](C)C(=O)O[C@H]1C[C@H](O)C=C2C=C[C@H](C)[C@H](CC[C@@H](O)C[C@@H](O)CC(=O)O)[C@H]21`, the outcome was inactive.

A short description of a further assay: qHTS assay to identify small molecule agonists of the endoplasmic reticulum stress response signaling pathway - cell viability counter screen (AID 1159517). Further: nearly all actives have a fitted effect of over 50% in size. The following applies: ESRE-bla HeLa viability, CellTiter-Glo luminescence, 5 h; series mostly up to 61 µM. The method in brief: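 In parallel with the ESRE reporter read, cytotoxicity was scored by CellTiter-Glo luminescence (30 min, room temperature) on HeLa ESRE-bla cells dosed for 5 hr.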
Turning to `OCCCCC(O)CO` (centres undefined), the Potency entry was “inactive”.

Turning to `CCCCCCCCC(=O)Cl`, the Potency entry was “inactive”.

Regarding `ClCCCl`, the Potency result was “inactive”.

Take `CC(C)CCCCOC(=O)c1ccccc1C(=O)OCCCCC(C)C`: the Potency result was “inactive”.

`C=COCCOCCOCCOC=C`: the Potency entry is “inactive”.

In the case of `c1ccc2nccnc2c1`, the Potency result was “inactive”.

On to `O=C(NCCc1c[nH]c2ccccc12)c1cccnc1`, for which the Potency result is “inactive”.

As to `CCCCCCCCC1CCC(=O)O1` (centres undefined), the Potency result is “inactive”.

Take `CC1COc2ccccc2N1` (centres undefined): the Potency result is “inactive”.

With `CCCCNC1CC(C)(C)NC(C)(C)C1`, the Potency result is “inactive”.

For the compound `C#CC(C)N(C)C(=O)Nc1ccc(Cl)cc1` (centres undefined), the Potency entry is “inactive”.

Turning to `CN1C(C)(C)CCCC1(C)C`, the Potency entry is “inactive”.

In the case of `O=S(=O)(O)c1cc(O)c2ccc(Nc3ccccc3)cc2c1`, the Potency entry is “inactive”.

With `CC(C)c1ccc2cc(C(C)C)ccc2c1`, the Potency result is “inactive”.

As to `O=C(c1ccc(O)cc1)c1ccc(O)c(O)c1O`, the Potency result is “inactive”.

Regarding `CC(C)(C)c1nnc(NS(=O)(=O)c2ccc(N)cc2)s1`, the Potency entry is “inactive”.

As to `C[C@@H]1O[C@@H](O[C@@H]2[C@@H](O)[C@H](OCCc3ccc(O)c(O)c3)O[C@H](CO[C@@H]3O[C@H](CO)[C@@H](O)[C@H](O)[C@H]3O)[C@H]2OC(=O)/C=C/c2ccc(O)c(O)c2)[C@H](O)[C@H](O)[C@H]1O`, the Potency result was “inactive”.

For the compound `CC(C)CC(=O)O`, the Potency entry is “inactive”.

For `Cc1cccc(OCC(O)CNC(C)(C)C)c1C` (centres undefined), the Potency entry was “inactive”.

As to `CCCC(=O)C(C)=O`, the Potency result is “inactive”.

Regarding `O=S(=O)(O)c1ccc2cc(O)c(S(=O)(=O)O)cc2c1`, the Potency result was “inactive”.

Take `CCCOC(OCCC)OCCC`: the Potency result is “inactive”.

For the compound `COc1cc(N)ccc1C`, the Potency entry was “inactive”.

Turning to `COc1cc(NS(=O)(=O)c2ccc(N)cc2)nc(OC)n1`, the Potency entry was “inactive”.

Take `CC(C)(C)c1cc(CCC(=O)NN)cc(C(C)(C)C)c1O`: the Potency result was “inactive”.

Take `CC(N)C(=O)OC(C)(C)Cc1ccc(Cl)cc1` (centres undefined): the Potency result is “inactive”.

Turning to `CCCN1C[C@H](CSC)C[C@@H]2c3cccc4[nH]cc(c34)C[C@H]21`, the Potency result was “inactive”.

Take `CC(C(=O)O)c1ccc2c(c1)CC(=O)c1ccccc1S2` (centres undefined): the Potency result was “inactive”.

For the compound `CC(C)C(=O)OCCc1ccccc1`, the Potency result was “inactive”.

For `COCCOC(=O)C1=C(C)NC(C)=C(C(=O)OC(C)C)C1c1cccc([N+](=O)[O-])c1` (centres undefined), the Potency entry was “inactive”.

Turning to `COc1cc2c(cc1OC)[C@@H]1CC(=O)[C@@H](CC(C)C)CN1CC2`, the Potency result is “inactive”.

With `C=CCCCCCCCCCCCC`, the Potency result was “inactive”.

Turning to `Cc1cc2cc3c(C)cc(=O)oc3c(C)c2o1`, the Potency result is “inactive”.

For `CC1=CCC(C(C)C)=CC1`, the Potency result was “inactive”.

For the compound `Cc1ccc(S(=O)(=O)O)c(C)c1`, the Potency result is “inactive”.

Take `Nc1ccc([N+](=O)[O-])c(N)c1`: the Potency result is “inactive”.

Take `Cc1ccccc1N=O`: the Potency result is “inactive”.

Consider `CC[C@H](C)C(=O)O[C@H]1C[C@H](O)C=C2C=C[C@H](C)[C@H](CC[C@@H](O)C[C@@H](O)CC(=O)O)[C@H]21`, for which the Potency entry was “inactive”.
